# Screening results as filed in PubChem.
# Most compounds without a hit are left out; they make up all but 3.2% or so of the library.
# HGIII-sPLA2 inh: human group III sPLA2 inhibitors, primary screen, biochemical, QFRET, BODIPY PC-A2 liposome substrate. Group 3 secretory phospholipase A2 (Homo sapiens), Q9NZ20. QFRET BODIPY PC-A2 liposome hydrolysis, fluorescence. inhibition, % at 12.2 µM. 370,000 compounds, 0.56% hits. AID 743126, 2013;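 active means inhibition above mean plus 3 SD of compounds lying within the high and low control bounds, cut at about 19% in these data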
# Target sequence (Q9NZ20 whole entry, looked up): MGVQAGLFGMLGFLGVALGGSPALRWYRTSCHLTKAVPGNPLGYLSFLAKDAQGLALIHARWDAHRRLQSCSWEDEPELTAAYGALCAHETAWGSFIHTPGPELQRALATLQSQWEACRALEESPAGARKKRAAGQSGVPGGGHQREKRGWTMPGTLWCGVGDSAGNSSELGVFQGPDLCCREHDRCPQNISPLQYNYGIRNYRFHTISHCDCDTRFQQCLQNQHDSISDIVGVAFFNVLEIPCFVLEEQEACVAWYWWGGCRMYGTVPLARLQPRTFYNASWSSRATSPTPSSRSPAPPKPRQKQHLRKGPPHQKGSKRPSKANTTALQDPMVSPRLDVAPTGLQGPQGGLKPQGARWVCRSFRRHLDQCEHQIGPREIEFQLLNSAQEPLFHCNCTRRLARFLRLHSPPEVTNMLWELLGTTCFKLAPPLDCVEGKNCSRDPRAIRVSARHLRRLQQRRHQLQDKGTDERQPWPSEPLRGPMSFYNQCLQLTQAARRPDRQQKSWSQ
# bovine MsrA act: bovine MsrA enzyme activators, primary screen, biochemical, absorbance, HTS; purified bovine MsrA, absorbance read-out; 360,000 compounds, 0.3% hits; Methionine sulfoxide reductase A (Bos taurus); AID 602163, 2012; activation, % at 10.6 µM; in the data active means activation above about 7.5%
# PG9 Ab binder: binders of HIV-1 gp120 antibody PG9, primary screen, biochemical, TR-FRET; HIV-1 gp120 / PG9 antibody interaction; TR-FRET gp120-PG9 antibody binding; inhibition, % at 6.7 µM; 360,000 compounds, 0.43% hits; AID 624416, 2012; in the data active means inhibition above about 8.5%
# MsrA inhibitor: bovine MsrA enzyme inhibitors, primary screen, biochemical, absorbance, HTS; Methionine sulfoxide reductase A (Bos taurus); purified bovine MsrA, absorbance read-out; inhibition, % at 15.5 µM; 360,000 compounds, 0.75% hits; AID 651718, 2012; in the data active means inhibition above about 4.5%
# rCAG RNA binder: binders of r(CAG) RNA repeats, primary screen, biochemical, fluorescence; r(CAG) RNA repeat, TO-PRO-1 dye displacement fluorescence; inhibition, % at 3 µM; 370,000 compounds, 1.3% hits; AID 651821, 2012;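 active means inhibition above the plate cutoff, the mean of all test compounds on that plate plus 3 SD, cut at about 35% in these data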;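 further: higher means more dye released from RNA so lower well fluorescence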
# PG9 binder conf: binders of anti-gp120 antibody PG9, confirmation, biochemical, TR-FRET | shares compounds with PG9 Ab binder | TR-FRET PG9 antibody binding | inhibition, % at 6.7 µM | 1,500 compounds, 90% hits; in the data active means inhibition above about 9%
# PGV04 Ab binding: binders of control antibody PGV04, counter-screen for PG9 antibody binder project, biochemical, TR-FRET, distinct HIV envelope site; TR-FRET PGV04 antibody-gp120 binding; 1,500 compounds, 95% hits; shares compounds with PG9 Ab binder; inhibition, % at 6.7 µM; in the data active means inhibition above about 9.5%
# PG9 binder DR: small-molecule binders of antibody PG9, dose response, biochemical, TR-FRET, HIV-1 gp120 antibody. shares compounds with PG9 Ab binder. TR-FRET PG9 antibody-gp120 binding inhibition. IC50, µM. 95 tested, under 10 active. AID 651848, 2012; in the data active means IC50 below about 10 µM
# PGV04 binding DR: binders of control antibody PGV04, dose response, counter-screen for PG9 antibody binder project, biochemical, TR-FRET, distinct HIV envelope site; shares compounds with PG9 Ab binder; TR-FRET binding to control antibody PGV04; IC50, µM; 95 compounds, 20% hits; AID 651937, 2012
# PG126 DR counter: binders of control antibody PG126, dose response, counter-screen for PG9 antibody binder project, biochemical, TR-FRET, distinct HIV envelope site. 95 compounds, 20% hits. IC50, µM. shares compounds with PG9 Ab binder. TR-FRET binding to antibody PG126, counterscreen
# Hits are given with their value; 0 = inactive; - = no result given. Unless noted, no stated cut-off is given here; in the data, active means IC50 below about 9 µM; inactive means the rest.
SMILES,HGIII-sPLA2 inh,bovine MsrA act,PG9 Ab binder,MsrA inhibitor,rCAG RNA binder,PG9 binder conf,PGV04 Ab binding,others
C[C@@H]1ON(C)[C@H]2C[C@H]3c4[nH]c5cccc(-c6ccccc6F)c5c4CCN3C(=O)[C@@H]12,0,-,0,0,0,-,-,
CC(C)c1ccc(-c2c(C#N)c(N)nc(SCC(=O)N3CCCCCC3)c2C#N)cc1,0,-,83,0,0,89,92,
Cc1ccccc1Oc1cccc(C(=O)/C(C#N)=C/N(C)C)c1,0,0,0,0,0,-,-,
COc1ccc(C(C(=O)NC2CCCC2)N2CCc3ccccc32)cc1 (centres undefined),0,0,11.7,0,0,24.6,33.8,
CC(C)C1Cc2ccccc2-c2[nH]c(=S)[nH]c(=O)c21 (centres undefined),0,0,30.4,0,0,0,0,
Cc1cccc(C)c1NC(=O)CSc1cc(C(=O)c2nccn2C)c2ccccc2n1,0,0,14.0,0,0,40.6,57.6,
COc1cccc(CC(=O)O[C@@H]2CCC[C@@]3(C(=O)N(Cc4ccccc4)c4ccccc43)[C@H]2NC(=O)CCc2ccccc2)c1,0,-,-,-,0,-,-,
CCCCOc1ccc(C2C(C(=O)c3ccc(C)o3)=C(O)C(=O)N2Cc2ccco2)cc1 (centres undefined),0,0,18.7,0,0,22.5,27.2,
Cn1c(=O)c2[nH]c(SCC(=O)N3CCN(c4cccc(C(F)(F)F)c4)CC3)nc2n(C)c1=O,0,-,-,-,0,-,-,
COC(CNC(=O)[C@H](Cc1ccccc1)NCC(=O)NC1CCCCC1)OC,0,-,-,-,-,-,-,
COc1ccc(-n2c(SCC(=O)Nc3cc(C)c(NC(=O)c4ccccc4)cc3OC)nnc2-c2ccccc2F)cc1,0,-,-,-,0,-,-,
CCc1cc2ccccc2nc1SCC(=O)Nc1cc(C)on1,0,0,21.9,0,0,22.1,30.4,
COc1ccc2c(C)cc(SCC(=O)Nc3ncc(Cl)cc3Cl)nc2c1,0,0,14.3,0,0,37.0,53.5,
Cc1ccc(/C=N/n2c(-c3ccccc3)n[nH]c2=S)cc1,0,0,0,0,0,-,-,
CC(C)(C)OC(=O)N1CCC[C@@H]1C(=O)N1CCC[C@@H]1C(=O)NCc1ccccc1,0,-,0,0,0,-,-,
Cc1ccc(C(=O)C2=C(O)C(=O)N(Cc3cccnc3)C2c2ccc(Br)cc2)o1 (centres undefined),0,0,18.0,0,0,29.4,37.6,
O=C(CN1CCC(NC(=O)NC2CCCC2)CC1)Nc1ccc2c(c1)OCCO2,0,-,-,-,0,-,-,
CSc1ccc(-c2csc(N3CCC(C(N)=O)CC3)n2)cc1,0,-,-,-,-,-,-,
C=CCN1C(=O)[C@@H](CC(=O)NCc2ccc(C)o2)[C@]2(C(=O)OC)CCCCC=C12,0,-,-,-,0,-,-,
CS(=O)(=O)c1ccc2nc(NC(=O)c3ccccc3Cl)sc2c1,0,0,0,0,0,-,-,
CCOC(=O)/C(C#N)=C/c1cc2ccccc2nc1N1CCCCC1,0,0,26.8,0,0,25.2,29.7,
Cc1ccc(-c2c3c([nH]c(=S)c2C#N)CCCC3)o1,0,0,16.1,0,0,8.7,0,PG9 binder DR=0;PGV04 binding DR=0;PG126 DR counter=0
Cn1cc(C2NC(=O)c3ccccc3N2)c2ccccc21 (centres undefined),0,0,20.3,0,0,9.9,21.6,
COC(=O)C1=CC(=O)C=C(OC)[C@@]12Oc1cc(C)cc(OC)c1C2=O,0,-,-,-,0,-,-,
O=C(O)c1cccc(Cn2c(Cl)c(/C=N/Nc3ccccc3)sc2=O)c1,-,0,-,-,-,-,-,
SMILES,HGIII-sPLA2 inh,bovine MsrA act,PG9 Ab binder,MsrA inhibitor,rCAG RNA binder,PG9 binder conf,PGV04 Ab binding,others
O=C(C=Cc1ccco1)c1cc(Cl)ccc1O,0,0,0,0,0,-,-,
CCN(CC)CCN1C(=O)C(O)=C(C(=O)c2cc3cccc(OC)c3o2)C1c1ccc(F)cc1 (centres undefined),0,0,14.2,0,0,30.2,36.8,
CCOC(=O)N1C(=O)C[C@](Sc2ccc(OC)cc2)(C(=O)N2CCN(c3ncccn3)CC2)[C@H]1c1ccc(OC)cc1,0,-,-,-,0,-,-,
C#CCN1CC(N(C)CCOC(=O)c2occ3ccccc23)CS1(=O)=O (centres undefined),0,-,-,-,0,-,-,
Cc1nn(CC(=O)Nc2ccc(Cl)cc2Cl)c(=O)c2ccccc12,0,0,9.1,0,0,24.6,39.5,
N#Cc1c(-c2ccncc2)cc(-c2ccc(F)cc2)nc1N,0,0,33.5,0,0,8.9,25.8,
COc1cccc(C2C(C(=O)c3ccc(C)o3)=C(O)C(=O)N2c2cc(C)on2)c1 (centres undefined),0,0,8.7,0,0,16.8,22.3,
Cn1c(SCc2ccc(C(C)(C)C)cc2)nnc1-c1ccco1,0,-,-,-,0,-,-,
COc1cccc(C2C(C(=O)c3ccc(C)o3)=C(O)C(=O)N2CCN2CCOCC2)c1 (centres undefined),0,0,9.0,0,0,21.3,25.2,
Fc1ccc2nc(Nc3nc4c(F)cccc4s3)sc2c1,0,0,10.8,0,0,13.7,20.7,
O=C(C1=C(O)C(=O)N(CCN2CCOCC2)C1c1cccc(F)c1)c1cc2ccccc2o1 (centres undefined),0,0,24.1,0,0,33.8,45.4,
O=C(CCCn1c(=O)[nH]c2ccc(Br)cc2c1=O)NCc1ccc(Cl)cc1,0,0,15.8,0,0,18.4,32.5,
CCCCCCn1cnc2c(c1=O)c1nc3ccccc3nc1n2/N=C/c1ccco1,0,0,0,0,0,-,-,
COc1cccc2cc(C(=O)C3=C(O)C(=O)N(CCN4CCOCC4)C3c3cccc(Cl)c3)oc12 (centres undefined),0,0,18.0,0,0,26.7,38.1,
COC(=O)CSc1nc(N)c(C#N)c(-c2ccc(O)cc2)c1C#N,0,0,0,0,0,-,-,
COc1cc(NC(=O)c2ccc(Cl)cc2Cl)ccc1-c1cc2ccccc2oc1=O,0,0,12,0,0,23,33,
CC(OC(=O)/C=C/c1ccc2ccccc2n1)C(=O)NCc1ccccc1 (centres undefined),0,0,15.3,0,0,11.4,13.2,
CC(C)NC(=O)N[C@H]1C[C@@H]2O[C@H](CO)CC[C@@H]2O[C@@H]1CCc1ccc(-c2ccc(F)cc2)cc1,0,-,-,-,0,-,-,
